Results reported in PubChem BioAssay (Tox21).
Inconclusive results are not listed. A number with no mark means an inactive call. Active and inactive are the calls of the source. Calls come from the whole dose curve; as a rule, active = well fitted cell-killing curve with a large enough effect in the repeat runs; inconclusive = weak or mixed curves, or effect the other way; inactive = flat fitted curve, though single readings scatter.

Assay: qHTS RealTime-Glo MT Cell Viability Assay in HepG2 cells - 40 hour (AID 1224870); note: nearly all actives have a fitted effect of over 50% in size
Settings: RealTime-Glo luminescence; series mostly up to 76.8 µM; activity change, negative = cytotoxic: at the top concentration
From the text: National Center for Advancing Translational Sciences [NCATS]
NIH Chemical Genomics Center [NCGC]
U.S. Environmental Protection Agency [EPA]
National Institutes of Environmental Health Sciences [NIEHS]
National Toxicology Program [NTP]
U.S. Food and Drug Administration [FDA]
Measure of cell viability is critical in the cell-base assay. Analysis of cell viability is necessary for the characterization of cell responses to cytotoxic drugs and environmental stress. A RealTime-Glo MT Cell Viability Assay to monitor cell viability in real time of continues cell culture during 40 hours of compound treatment was used to screen Tox21 10K library compounds in HepG2 cells. The RealTime-Glo MT Cell Viability Assay is a nonlytic, homogeneous, bioluminescent method to measure cell viability in real time using a simple, plate-based method. The assay involves adding NanoLuc luciferase and a cell-permeant prosubstrate to cells in culture. Viable cells reduce the proprietary prosubstrate to generate a substrate for NanoLuc luciferase. This substrate diffuses from cells into the surrounding culture medium, where it is rapidly used by the NanoLuc Enzyme to produce a luminescent signal. The signal correlates with the number of viable cells, making the assay well suited for cytotoxicity studies.
Tox21 Assay Protocol Summary:
The mixture of HepG2 cell suspension and reagents were dispensed at 600cells/6 ul/well in 1536-well tissue culture treated black solid bottom plates using a Multidrop dispenser. After the assay plates were incubated at a 37 C/5% CO2 incubator for 5 hours, 23 nL of compounds dissolved in DMSO, positive and negative controls was transferred to the assay plate by a pintool work station. The plates were incubated at 37 C for 40 hours. The luminescence intensity were measured at 0h, 8h, 16h, 24h, 32h and 40h time points using ViewLux plate reader during compound treatment.
% is set by controls: 0 for no effect and ±100 for the full control effect.

Row | SMILES | activity change, negative = cytotoxic | Potency
1 | CCCCCOC(=O)CCCCC | 3.94% | –
2 | CN(C(=O)c1c(O)c2ccccc2n(C)c1=O)c1ccccc1 | 0.945% [at 35.3 µM] | –
3 | CC(C)=CCCC(C)CC(=O)O (stereo not given) | 7.9% | –
4 | CC1=CC(C)C(C=O)CC1 (stereo not given) | 3.18% | –
5 | CC(NC(CCc1ccccc1)C(=O)O)C(=O)N1C(=O)N(C)CC1C(=O)O (stereo not given) | 4.66% [at 35.3 µM] | –
6 | CCCCCCCCCCCCN(CCCCCCCCCCCC)CCCCCCCCCCCC | -0.23% | –
7 | CCCCCCOC(=O)CCCCC(=O)OCCCCCC | -6.02% | –
8 | C/C=C(\C)C#N | -0.781% | –
9 | Nc1ccc(S(=O)(=O)Nc2ccnn2-c2ccccc2)cc1 | 0.768% [at 15.8 µM] | –
10 | C[C@H](NC(CCc1ccccc1)C(=O)O)C(=O)N1CCC[C@H]1C(=O)O (stereo not given in full) | 0.362% [at 35.3 µM] | –
11 | C=C(C)CS(=O)(=O)O | -0.254% | –
12 | CC/C=C\CC/C=C/CO | 5.91% | –
13 | CN1CCN(c2cc3c(cc2F)c(=O)c(C(=O)O)cn3-c2ccc(F)cc2)CC1 | 0.368% [at 35.3 µM] | –
14 | CN1C(=O)N(C)C(O)C1O (stereo not given) | -0.2% | –
15 | O=C1NC(=O)[C@@]2(CCOc3ccc(F)cc32)N1 | -0.917% [at 35.3 µM] | –
16 | CC(C)NC(=O)NC(C)C | -0.145% | –
17 | COC(=O)C1=C(C)NC(C)=C(C(=O)OC)C1c1ccccc1[N+](=O)[O-] | – | inactive
18 | C[N+](C)(C)CC(O)CC(=O)[O-] (stereo not given) | -3.28% [at 35.3 µM] | –
19 | CCOC(C)(C)C | -0.77% | –
20 | Brc1c(NC2=NCCN2)ccc2nccnc12 | -1.39% [at 35.3 µM] | –

Row | SMILES | activity change, negative = cytotoxic | Potency
21 | C[C@H]1C[C@@H](O)CC(C)(C)C1 | -1.47% | –
22 | NS(=O)(=O)c1cc(C(=O)O)cc(N2CCCC2)c1Oc1ccccc1 | 4.9% [at 35.3 µM] | –
23 | O=c1cc(CO)occ1O | 0.295% [at 35.3 µM] | –
24 | CCC(=O)OC(C)c1ccccc1 (stereo not given) | 2.05% | –
25 | CN1CCC(=C2c3ccccc3CC(=O)c3sccc32)CC1 | 0.913% [at 35.3 µM] | –
26 | O=C(O)CCCc1ccccc1 | 1.01% [at 35.3 µM] | –
27 | CC(C)(C)NCCNC(C)(C)C | 1.2% | –
28 | CC(C)NCCCC1(C(N)=O)c2ccccc2-c2ccccc21 | 0.615% [at 35.3 µM] | –
29 | C=COCC1CCC(CO)CC1 (stereo not given) | -1.82% | –
30 | NS(=O)(=O)c1ccc(C(=O)O)cc1 | -0.619% [at 35.3 µM] | –
31 | O=c1n(CCO)c(=O)n(CCO)c(=O)n1CCO | – | inactive
32 | C=C[Si](OC(=C)C)(OC(=C)C)OC(=C)C | 2.11% | –
33 | C1CN(CCOCCN2CCOCC2)CCO1 | 0.423% | –
34 | O=[N+]([O-])c1ccc(F)cc1F | -4.8% | –
35 | CC/C=C\CC/C=C/C(OCC)OCC | -0.447% | –
36 | CCOC(=O)CC(C)=O | -0.747% | –
37 | O=C(O)CN(CCOCCOCCN(CC(=O)O)CC(=O)O)CC(=O)O | 0.968% [at 0.29 µM] | –
38 | Cc1ccc(=O)n(-c2ccccc2)c1 | 2% [at 35.3 µM] | –
39 | CCc1cccc2c(CCO)c[nH]c12 | 4.82% [at 35.3 µM] | –
40 | CCCCOCCOCCOCCCC | -2.18% | –
